TTR transcr act: increases transthyretin transcription. SH-SY5Y TTR promoter Gaussia luciferase, luminescence; 100% = recombinant luciferase protein wells. activation, % at 16.7 µM. 1.3% of 92,000 active;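 active means activation above the mean of all tested compounds plus 3 SD, cut at about 9.5% in these data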;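 further: cells exposed to compounds for one day before reading; 0% = median of all test compound wells on the plate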
HuH7 TTR inh: decreases TTR transcription in HuH7 cells in activator counter-screen. shares compounds with TTR transcr act. HuH7 TTR promoter-Gaussia luciferase reporter, luminescence. inhibition, % at 16.7 µM. 4% of 1,100 active;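 active means average inhibition above the solvent-only control wells' mean plus 3 SD, cut at about 15% in these data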;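 further: 0% = cells with DMSO only and 100% = cells with inhibitor control FD; inhibitors lower well luminescence so higher value means more inhibition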
TTR act confirm: confirmation of human transthyretin transcription activators | shares compounds with TTR transcr act | SHSY5Y TTR promoter Gaussia luciferase, luminescence; 100% = purified Lucia enzyme wells, no cells | activation, % at 16.7 µM | 1,100 tested, under 10 active | AID 1117280;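 active means mean activation above a set limit taken from the earlier primary screen, cut at about 11% in these data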;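 further: 0% = DMSO-treated cells and 100% = recombinant Lucia luciferase without cells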
* marks the source's active call; other numbers are inactive results. The sample as a whole holds a higher share of hits than the screen did.

SMILES | TTR transcr act | others
c1ccc2oc(-c3ccc4c(c3)CNCc3cnnn3-4)cc2c1 | -1
CC(C(=O)c1c[nH]c2ccccc12)N1CCOCC1 (centres undefined) | 2
Cc1nn(C)c(C)c1P(=S)(c1c(C)nn(C)c1C)N(C)C | 9.9* | HuH7 TTR inh=-4;TTR act confirm=-1
OCCN1C2CCC1CC(O)(c1ccc(F)cc1)C2 (centres undefined) | 2
COC(=O)[C@@H]1N=C(c2ccc(OC)cc2)O[C@]12C(=O)N(C)c1ccc(Cl)cc12 | -2
c1ccc2c(c1)CN(Cc1ccc3c(c1)OCO3)Cc1cnnn1-2 | -1
OC1(c2ccc(F)cc2)CC2CCC(C1)N2Cc1nnnn1C1CCCCC1 (centres undefined) | 23* | HuH7 TTR inh=-10;TTR act confirm=1
O=C(c1ccccc1)N1CCC2(CC1)OCCO2 | 0
COC(=O)C1=C(C(=O)OC)C2OC1c1cc3ccccc3cc12 | -7
COC(=O)C1=C(c2cc3ccccc3s2)C[C@@H]2CC[C@H]1N2C(=O)NC1CC1 | 9
Brc1csc(N2CCNCC2)n1 | 0
Cc1ccccc1-n1c(O)c(/C=N/c2nccs2)c(=O)[nH]c1=O | 0
COC(=O)[C@@]1(O)c2c(oc3cccc(O)c3c2=O)C=C[C@H]1O | -1
c1cc(OCCN2CC2)ccn1 | 10* | HuH7 TTR inh=1;TTR act confirm=0
COC(=O)[C@@H]1N=C(c2ccc(OC)cc2)O[C@]12C(=O)N(C)c1cccc(Cl)c12 | -1
CC(=O)C1CCC2C3CCC4CC(O)CCC4(C)C3C(=O)CC12C (centres undefined) | 12* | HuH7 TTR inh=-7;TTR act confirm=-1
COC(=O)C1=C(c2ccc3ccccc3c2)C[C@@H]2CC[C@H]1N2C | -3
COC(=O)C1=C(c2cc3ccccc3s2)C[C@@H]2CC[C@H]1N2C | 14*
CC(C)C(CN1CCC(C)(c2cccc(O)c2)[C@@H](C)C1)NC(=O)C1Cc2ccc(O)cc2CN1 (some centres undefined) | 1
Cc1cc(O)c2c(c1)C(=O)[C@@]13C(=C2O)C(=O)[C@H]2C(O)[C@@H]1[C@H]1C(O)[C@@H]3C(=O)C3=C(O)c4c(O)cc(C)cc4C(=O)[C@@]312 (some centres undefined) | -2
Cn1c(O)c(/C=C2\N=c3ccccc3=C2CCNC(=S)NC2CC2)c(=O)n(C)c1=O | 13* | HuH7 TTR inh=17*;TTR act confirm=0
c1cnc(OCCN2CC2)cn1 | 2
S=P(c1ccccc1)(c1ccccc1)c1c[n+](Cc2ccccc2)c2ccccn12 | -4
COC(=O)C1=C(c2ccc(OC(F)(F)F)cc2)C[C@@H]2CC[C@H]1N2C(=O)NCCO | 2
CCC(=NCCCn1ccnc1)c1c(O)n(-c2ccc(OC)cc2)c(=O)[nH]c1=O | 17* | HuH7 TTR inh=-10;TTR act confirm=1
SMILES | TTR transcr act | others
CN1CC[C@]23c4c5ccc(OC6OC(C(=O)O)[C@@H](O)C(O)[C@H]6O)c4OC2C(O)C=CC3[C@H]1C5 (some centres undefined) | -1
O=C(NC1CN2CCC1CC2)c1ccc(Cl)cc1 (centres undefined) | 1
CCC(C)c1cnc(CC(C)C)c(=O)n1O (centres undefined) | 1
CCc1ccccc1N1C(=O)CC(=O)NC1=O | 9.8* | HuH7 TTR inh=-8;TTR act confirm=0
COc1ccc2c3c1OC1C(=O)CC[C@@]4(O)[C@@H](C2)N(C)CC[C@]314 (some centres undefined) | 2
CN1C2CCC1CC(=NO)C2 | 27* | HuH7 TTR inh=-10;TTR act confirm=0
CC(=O)C1CCC2C3CC(O)C4CC(O)CCC4(C)C3CCC12C (centres undefined) | -2
O=C1CC(=O)N(c2ccc(Cl)cc2)C(=O)N1 | 0
Cc1cccc(N=Cc2c(O)n(-c3ccccc3C)c(=O)[nH]c2=O)c1 | 13* | HuH7 TTR inh=2;TTR act confirm=-2
C=CC1C[N+]2(C)CCC1CC2C(O)c1ccnc2ccccc12 (centres undefined) | 0
COc1ccc(-n2c(C)cc(C(=O)C[N+]34CCN(CC3)CC4)c2C)cc1 | 9.9* | HuH7 TTR inh=-8;TTR act confirm=3
CC1CCCN(C(=O)CN2C3CCC2CC(O)(c2ccc(F)cc2)C3)C1 (centres undefined) | 0
C=CC12CN(C)C3C4COC(CC41)C1(C(=O)Nc4ccccc41)C32 (centres undefined) | -1
COC(=O)C1C(c2ccc(I)cc2)CC2CCC1N2C (centres undefined) | 0
COC(=O)C1C(c2ccccc2)CC2CCC1N2C (centres undefined) | 0
COC(=O)C1=C(c2ccc(F)cc2OCc2ccccc2)C[C@@H]2CC[C@H]1N2C(=O)NCC1CC1 | 1
Cc1cccc(-n2c(O)c(/C=C/C=Nc3ccccc3)c(=O)[nH]c2=O)c1 | 2
CC/C(=N\Nc1ccccc1)c1c(O)n(-c2ccc(OC)cc2)c(=O)[nH]c1=O | 1
COC(=O)C1=C(c2ccc(F)cc2OCc2ccccc2)C[C@@H]2CC[C@H]1N2C(=O)NCc1ccccc1 | -3
CCC(NC(=O)OCc1ccccc1)P(=O)(Oc1ccccc1)Oc1ccccc1 (centres undefined) | 0
CCC(=NCc1cccnc1)c1c(O)n(-c2ccccc2)c(=O)[nH]c1=O | 2
CC[C@]12CCN(CC3(O)CC3)[C@H](Cc3ccc(O)cc31)C2(C)C | 2
COC(=O)C(O)(c1ccc(NC(=O)c2cccs2)cc1)C(F)(F)F (centres undefined) | 3
O=C(CCc1ccccc1)N1Cc2cc(N3CCCCC3)ccc2-n2nncc2C1 | 1
CC1C2Cc3ccc(O)cc3C1(C)CCN2CC1CC1 (centres undefined) | 1
SMILES | TTR transcr act | others
Cn1cc(P(=S)(c2ccccc2)c2ccccc2)c2ccccc21 | 7
COC(=O)C1=Nc2ccccc2/C1=C\c1c(O)n(C)c(=O)n(C)c1=O | 0
C=CCN1Cc2ccccc2-n2nncc2C1 | -1
O=C(CNC(=O)OCc1ccccc1)NC(Cc1ccccc1)P(=O)(Oc1ccccc1)Oc1ccccc1 (centres undefined) | -2
COC(=O)C1=C(c2ccc(F)cc2OCc2ccccc2)C[C@@H]2CC[C@H]1N2C(=O)NCc1ccco1 | 15* | HuH7 TTR inh=-5;TTR act confirm=1
CCOC(=O)[C@]12Cc3cc(C)ccc3[C@H]1N(C1CCCCC1)C(=O)c1cc(OC)ccc12 | -7
O=C(C(=O)N1CCC2(CC1)OCCO2)c1c[nH]c2ccccc12 | 11* | HuH7 TTR inh=-7;TTR act confirm=0
COC(=O)C1=C(c2ccc(OC(F)(F)F)cc2)C[C@@H]2CC[C@H]1N2C(=O)NCC1CC1 | -1
COC(=O)C1C(c2ccc(Cl)cc2)CC2CCC1N2C (centres undefined) | -1
Cn1c(O)c(/C=C2\C=Nc3ccccc32)c(=O)n(C)c1=O | 0
O=C(Cc1ccccc1)OCCN1CCOCC1 | -2
CC(C)C(NC(=O)OCc1ccccc1)P(=O)(Oc1ccccc1)Oc1ccccc1 (centres undefined) | 0
CC(C)(C)OC(=O)NCCCCC(N)[P+](=O)O (centres undefined) | 7
CC(=O)C1CCC2C3CCC4CC(O)CCC4(C)C3C(O)CC12C (centres undefined) | -1
